The campaign covered roughly 87,000 compounds. About 540 (0.62%) were called active. The sample holds actives, similar compounds and a random draw of the others, so the mix is not that of the screen. How the calls were made is not given here. Results with a measured potency or affinity are listed apart.
Test: MT1-MMP gene expression reporter suppression – cell-based, luciferase reporter, luminescence (AID 618);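 further: actives suppress MT1-MMP promoter-driven transcription so potencies describe inhibitors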
Conditions: MT1-MMP promoter luciferase reporter cells

SMILES | outcome
Cc1ccc(C)c(N(CC(=O)NC2CCCCC2)C(=O)CCC(=O)Nc2ccccn2)c1 | inactive
O=C(CNC(=O)c1ccc(Br)o1)Nc1cccc(-c2cnc3ccccc3n2)c1 | inactive
CC1(C)CC(=O)C2=C(C1)Nc1ncnn1C2c1ccccn1 (configuration not stated) | inactive
c1ccc(Nc2ccccn2)cc1 | inactive
Cc1cc2ccccc2c(=O)n1CC(=O)Nc1ccc2c(c1)OCCO2 | inactive
O=C(CC(=O)c1cc(Cl)ccc1O)c1ccccc1 | inactive
COc1ccc(C(=O)C(CN2CCOCC2)c2ccccc2)cc1 (configuration not stated) | inactive
COc1cccc(C(=O)Cn2c(NCCO)nc3ccccc32)c1 | inactive
COc1cc(OC)cc(C(=O)Nc2nc3ccccc3[nH]2)c1 | inactive
O=C(O)c1ccccc1C(=O)N1CCN(c2cccc(Cl)c2)CC1 | inactive
COc1ccccc1N1CCN(c2nc(C)nc3c2oc2ccccc23)CC1 | active
Cc1ccc(S(=O)(=O)n2nc(-c3ccc(Cl)cc3)nc2NCc2ccco2)cc1 | inactive
C=CS(=O)(=O)c1ccc(Oc2ccc(S(=O)(=O)C=C)cc2)cc1 | active
CCN(CC)CC(=O)c1c[nH]c2ccccc12 | inactive
CCOc1ccccc1Nc1nc(N)nc(CN(C)C2CCCCC2)n1 | inactive
Cc1ccc(C(=O)NCc2cccs2)cc1S(=O)(=O)N1CCCCC1 | inactive
O=C(CC1CCS(=O)(=O)C1)NC1CCCCC1 (configuration not stated) | inactive
CN(C)c1ncc(C2=C(Cl)C(=O)C(N3CCCC3)=C(Cl)C2=O)s1 | inactive
O=C(Nc1ccc(CN2CCOCC2)cc1)c1cccc(F)c1 | inactive
CCOc1ccc(C2c3c(oc4ccccc4c3=O)C(=O)N2CCCN2CCOCC2)cc1OCC (configuration not stated) | inactive
CC1=C/C(=N\OS(=O)(=O)c2ccccc2)C=CC1=O | inactive
N#Cc1c(/N=C/c2cccs2)sc2c1CCC2 | inactive
CC(CN1CCOCC1)OC(=O)c1ccccc1Br (configuration not stated) | inactive
OC(COc1ccccc1)CSc1ncn[nH]1 (configuration not stated) | inactive
Cc1cc(C(=O)CSc2nnc(-c3ccccc3F)o2)c(C)n1Cc1cccs1 | inactive

SMILES | outcome
Oc1ccc(F)cc1-c1cc(-c2ccc3c(c2)OCCO3)n[nH]1 | inactive
Cc1cccc(-n2ncc3c(N4CCC5(CC4)OCCO5)ncnc32)c1 | inactive
NCc1ccc(-c2nc3ccccc3o2)cc1 | inactive
O=C(COc1cccc(C(F)(F)F)c1)NCCCN1CCCC1=O | inactive
c1ccc(CCNc2nc3ccccc3s2)cc1 | inactive
CC(=O)c1c(C)[nH]c(C(=O)Nc2cc(C)ccc2C)c1C | inactive
CCOc1ccccc1NC(=O)CN(c1ccc(C)cc1)S(=O)(=O)c1c(C)noc1C | inactive
CCOc1cc(C(=O)N2CCc3cc(OC)c(OC)cc3C2)ccc1OC(F)F | active
CC(C)(/C=N/O)/[N+]([O-])=C/c1ccco1 | inactive
Cc1cccc(-n2nnnc2SC(C)C(=O)NCCC2=CCCCC2)c1 (configuration not stated) | inactive
C=CCNC(=O)C1CCN(c2nc(C)cc(-c3ccccc3)n2)CC1 | inactive
COc1ccc(-c2nnc(-c3ccc(N)cc3)o2)cc1 | inactive
Cc1cc(C)nc(NC(=O)c2cc3ccccc3o2)n1 | inactive
Cc1c(C(=O)N2CCOCC2)[nH]c2c1C(=O)CC(c1ccccc1Cl)C2 (configuration not stated) | inactive
Cc1cccc(OCC(=O)Nc2cccc(O)c2)c1 | inactive
CC(C)(O)c1cc(=O)sc2nc3ccccc3n12 | inactive
O=c1oc2ccccc2n1CCCOc1ccccc1 | inactive
CS(=O)(=O)N1CCC(C(=O)N2CCc3ccccc3C2)CC1 | inactive
Clc1ccc(-c2nc3n(n2)Cc2ccccc2-3)cc1 | inactive
O=C(CSc1nnc(-c2ccc3c(c2)OCCO3)o1)N1CCCC1 | inactive
Nc1ccc(-c2nc3ccc(-c4nc5ccccc5o4)cc3[nH]2)cc1 | inactive
NC(=O)c1ccccc1N/C=C/C(=O)c1ccc(F)cc1 | inactive
CCOC(=O)N1CCC(N2C(=O)c3ccc(C(=O)O)cc3C2=O)CC1 | inactive
O=C(COc1ccccc1)Nc1nc2ccccc2[nH]1 | inactive
CSc1ccccc1N=CC1=C(O)CC(C)(C)CC1=O | inactive

SMILES | outcome
O=C(Nc1nc2ccccc2[nH]1)c1ccccc1F | active
O=C(Cn1cnc2c(nnn2Cc2ccccc2)c1=O)N1CCN(c2ccccc2)CC1 | inactive
CC(=O)c1ccc(NC(=O)CSc2nnc(NC(=O)CN3CCOCC3)s2)cc1 | inactive
O=S(=O)(Nc1ccc(-c2nc3cccnc3s2)cc1)c1cccs1 | inactive
COC(=O)C1CCN(C(=O)c2ccc(NC(C)=O)cc2)CC1 | inactive
Nn1c(COc2ccccc2)nnc1SCc1cc(=O)[nH]c2ccccc12 | inactive
CN(C)c1ccc(-c2nc3ccccc3n2C)cc1 | active
O=C(CCn1c(=O)oc2ccccc21)Nc1cccc(Cl)c1 | inactive
Cc1nn2c(C(F)(F)F)cc(-c3ccc(Cl)cc3)nc2c1C(=O)N1CCOCC1 | inactive
COc1ccccc1Nc1nc(NCCO)c2ccccc2n1 | inactive
Cc1ccc(C2/C(=C(\O)c3ccc4c(c3)OCCO4)C(=O)C(=O)N2CCCN(C)C)o1 (configuration not stated) | inactive
O=C(O)c1ccccc1COc1ccccc1Cl | inactive
CCC(C(=O)c1ccc(O)cc1)c1ccccc1 (configuration not stated) | inactive
CCn1c(COc2cccc(C)c2)nnc1SCC(=O)Nc1cccc(C(=O)OC)c1 | inactive
c1ccc(-c2ccc(-c3nc(-c4cccnc4)no3)cc2)cc1 | inactive
O=C(Nc1ccc2c(c1)OCCO2)C1CCCN(c2ncccn2)C1 (configuration not stated) | active
CCOc1ccc(OCc2ccc(C(=O)N3CCCC3)o2)cc1 | inactive
O=C(Oc1ccc2ccccc2c1)c1ccccc1 | inactive
CCOc1nc(NCCc2ccc(OC)c(OC)c2)nc(N2CCN(c3ccc(OC)cc3)CC2)n1 | inactive
COCCn1c(CNc2ccc(F)cc2)nnc1SCC(=O)Nc1ccc(OC)cc1OC | inactive
O=C1CCCCCN1C(=O)c1cccc(C(=O)N2CCCCCC2=O)c1 | inactive
O=C(CSc1ccccc1)Nc1cccnc1 | inactive
CCCC(=O)Nc1ccc(NC(=O)c2ccccn2)cn1 | inactive
Nc1cccc2cnccc12 | inactive
CCCn1c(C)cc(-c2csc(N)n2)c1C | inactive

SMILES | outcome
Cc1sc(NC(=O)c2ccccc2)c(C(=O)NC(C)C)c1C | inactive
CO/N=C/C(=N\Nc1ccc(OC)cc1)C(=O)c1ccc(OC)cc1 | inactive
COc1ccc(-c2noc(-c3cccc(Cl)c3)n2)cc1OC | inactive
CC1=C(C(=O)OC(C)C)C(c2cccc(F)c2)N2C(=O)C(C)SC2=N1 (configuration not stated) | inactive
CCCC(=O)N1CC(=O)Nc2ccc(F)cc2C1c1ccccc1 (configuration not stated) | inactive
O=c1c2ccccc2nc2n1CCCCC2 | inactive
Fc1ccc(-c2cc(C(F)(F)F)nc(N3CCCCC3)n2)cc1 | inactive
Cc1oc(-c2nc3ccccc3n2C)cc1C(=O)c1ccccc1 | active
CC1CCN(C(=S)c2ccc3c(c2)OCO3)CC1 | inactive
COc1cccc(NC(=O)CCN2C(=O)c3ccccc3S2(=O)=O)c1 | inactive
COc1ccc(NC(=O)c2cnc3sccn3c2=O)cc1 | inactive
COC(=O)c1sc(NC(=O)c2ccc(OC)cc2OC)nc1C | active
Cc1ccc(C(=O)Nc2cc(Cl)ccc2N2CCCCC2)s1 | inactive
Cc1cc2c(N)cccc2nn1 | inactive
O=C(Nc1nnc(-c2ccco2)s1)c1ccccc1 | inactive
COCCOC(=O)c1[nH]c2c(c1C)C(=O)CC(c1ccco1)C2 (configuration not stated) | active
c1cc2c(cc1C1CCCCC1)c1c3n2CCCNC3CCC1 (configuration not stated) | active
Cc1sc2nc(SCC(=O)NCc3cccs3)[nH]c(=O)c2c1C | inactive
CN(C)S(=O)(=O)c1ccc(C(=O)Nc2ccc(CCC(=O)N3CCCC3)cc2)cc1 | inactive
CCCCOC(=O)c1ccc(NC(=O)CSc2nncn2C)cc1 | active
COc1ccc2cc(C#N)c(SCC(=O)N3CCCC3)nc2c1 | inactive
CCOc1ccc2nc(-c3ccccc3)[nH]c2c1 | inactive
Cc1ccc(-c2nnc(SCC(=O)N3CCCC3)o2)cc1C | inactive
CO/N=C/C(=N\Nc1ccc(C)cc1)C(=O)c1ccc(OC)cc1 | inactive
O=C(O)C1C2C=CC(C2)C1C(=O)N1CCc2ccccc21 (configuration not stated) | inactive

SMILES | outcome
Cc1cc(C)n(-c2ccc(C(=O)Nc3nc4ccccc4s3)cc2)n1 | inactive
O=C(NCCc1ccc(Cl)cc1)c1nnc(Cc2ccc(Cl)cc2)o1 | inactive
Cn1c(=O)cc(SCC(=O)NCC2CCCO2)c2ccccc21 (configuration not stated) | inactive
CCOCCn1c(CN2CCN(CC)CC2)nc2c1c(=O)n(C)c(=O)n2C | inactive
Cn1c(=O)c2c(ncn2CC(=O)N2CCN(c3ccccc3F)CC2)n(C)c1=O | inactive
O=C(Nc1nc(-c2ccc3c(c2)OCO3)cs1)C1COc2ccccc2O1 (configuration not stated) | inactive
COC(=O)c1nn(-c2ccc3c(c2)OCO3)cc1O | inactive
COC(=O)N1[C@H](C)C=C[C@]1(Cc1ccccc1)C(=O)O | active
c1ccc(N2CCN(c3nc4cc5c(cc4s3)OCCO5)CC2)cc1 | inactive
COC(=O)[C@H](C)NC(=O)Nc1ccccc1F | inactive
Cc1ccc2ccc(C3C(=O)c4ccccc4C3=O)nc2c1 | inactive
O=C1CC(C(=O)Nc2cccc3ccccc23)C2(CCCC2)O1 (configuration not stated) | inactive
CCOc1ccc(C(=O)Nc2cccc(C)n2)cc1 | active
CC(=O)N1c2ccccc2C(=O)OC1c1cccnc1 (configuration not stated) | inactive
CCOc1ccc(S(=O)(=O)NCCC2=CCCCC2)c2ccccc12 | inactive
CCN(CC)c1ccc2cc(C(=O)Nc3ccc(-n4cnnn4)c(OC)c3)c(=O)oc2c1 | inactive
Cc1nn2c(-c3ccc(Cl)cc3)nnc2s1 | inactive
c1ccc2nc(-c3nc4ccccc4o3)ccc2c1 | active
Cc1cccc(NC(=S)NNC(=O)CCn2nc(C)c([N+](=O)[O-])c2C)c1 | inactive
CCOC(=O)CS(=O)(=O)c1nc(-c2ccc(F)cc2)cc(C(F)(F)F)n1 | active
CCOC(CNC(=O)c1ccc2nc(N3CCC(C)CC3)sc2c1)OCC | inactive
Cc1c(NC(=O)c2ccccc2)c(=O)n(-c2ccccc2)n1C | inactive
